Rows were chosen to be rich in hits. Some 17% of all compounds tested hit in one or more screens of this group.
HepG2 tox: qHTS for Inhibitors of TGF-b: Cytotox Counterscreen. HepG2 CAGA-GFP viability, ATP luminescence, 18 h. Potency, µM (titrated, usually from 46.1 µM), for inactives: at the highest dose activity change, negative = cytotoxicity, most hits filed as cytotoxic. 410,000 tested, 0.76% active
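CellTiter-Glo luminescence gave cytotoxicity after 18 hours at 37 degrees C. The cells were HepG2 CAGA-GFP in 1% FBS DMEM, stimulated with 500 pg/mL TGF-beta after compound addition. %Activity was normalised to no-cell wells (complete cell-killing) and DMSO (no toxicity), and curves were fitted and classified.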
ATXN viability: Viability Counterscreen for Primary qHTS for Inhibitors of ATXN expression. S2 cells (HEK-293 line with an ATXN2-luciferase reporter) viability, CellTiter-Fluor protease fluorescence, 24 h. Potency, µM (top dose mostly 56.7 µM), most hits filed as cytotoxic. 400,000 tested, 0.49% active; also: nearly all actives have a fitted effect of over 40% in size
ATXN2 expr inh: Primary qHTS for Inhibitors of ATXN expression | HEK-293 ATXN2-luciferase reporter, luminescence, 24 h | Potency, µM (top dose mostly 57 µM), without a hit: at the highest dose activity change, negative = inhibition, hits mostly inhibitors | 360,000 tested, 0.72% active; also: % is scaled to controls: 0 for no effect and ±100 for the full control effect; nearly all actives have a fitted effect of over 55% in size
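ATXN2-luciferase reporter cells (luciferase flanked by upstream and downstream ATXN2 gene portions) were treated 24 h at 37 °C with compounds at up to 57 uM. SteadyGlo luminescence gave expression; GF-AFC fluorescence gave viability.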
TDP1 cell noCPT: qHTS for Inhibitors of human tyrosyl-DNA phosphodiesterase 1 (TDP1): qHTS in cells in absence of CPT | DT40 Tdp1-/- hTDP1 cells, no CPT, ATP luminescence, 48 h | Potency, µM (top dose mostly 46.2 µM), inactives show at the top dose activity change, negative = growth inhibition, most hits filed as inhibitors | 420,000 tested, 15% active | AID 686978, 2013; also: % is scaled to controls: 0 for no effect and ±100 for the full control effect; nearly all actives have a fitted effect of over 55% in size
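Chicken DT40 Tdp1-/- cells stably complemented with human TDP1 were seeded at 400 cells/well with DMSO in place of 20 nM camptothecin. After compound pinning, cells grew at least 48 hr at 37 °C; viability read by CellTiter-Glo luminescence.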
TGFb SMAD3 inh: qHTS for Inhibitors of TGF-b. HepG2 CAGA-GFP TGF-b/SMAD3 reporter, GFP fluorescence, 18 h; TGF-beta stimulated, 500 pg/mL final. Potency, µM (doses to about 46.1 µM), for inactives: at the top dose activity, negative = inhibition, actives largely listed as inhibitors. 410,000 tested, 1.2% active. AID 588855, 2011; also: % is scaled to controls: 0 for no effect and ±100 for the full control effect; nearly all actives have a fitted effect of over 65% in size
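Using HEPG2 CAGA-GFP reporter cells at 1000 cells/well, we pinned test compounds, stimulated with recombinant TGF-beta (500 pg/mL final) and measured total well GFP after 18 h.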
DT40 TDP1 CPT: qHTS for Inhibitors of human tyrosyl-DNA phosphodiesterase 1 (TDP1): qHTS in cells in presence of CPT | chicken DT40 Tdp1-/-;hTDP1 cells + 20 nM CPT, ATP luminescence, 48 h | Potency, µM (doses to about 46.2 µM), for the others: top-dose activity change, negative = growth inhibition, most hits filed as inhibitors | 420,000 tested, 12% active | AID 686979, 2013; also: % is scaled to controls: 0 for no effect and ±100 for the full control effect; nearly all actives have a fitted effect of over 55% in size
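Chicken DT40 Tdp1-/- cells complemented with human TDP1, 400 cells/well, exposed to compounds plus 20 nM camptothecin for at least 48 h at 37 C; viability read as ATP content by CellTiter-Glo luminescence.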
* marks the source's active call; other numbers are inactive results; i = inactive; ? = inconclusive; · = no result shown; [ ] = another dose, or the depositor's remark. Calls follow the shape of the dose curve; as a rule, active = well fitted curve in the direction sought with a large enough effect; inconclusive = small, poorly fitted or top-dose-only effect, or another doubt; inactive = no such curve, though single readings can be large; an effect the other way counts as inactive or inconclusive. Potency is read from the fitted curve at half-maximal effect.

SMILES	HepG2 tox	ATXN viability	ATXN2 expr inh	TDP1 cell noCPT	TGFb SMAD3 inh	DT40 TDP1 CPT
COc1ccccc1CN1C[C@@H]2C[C@@H](c3cccc(C)c3)N3CCC[C@@]23C1=O	-6.5%	i	-17.1%	?	8.8%	-24.7%
N=c1nc(N)nc2n1NC(c1ccc(F)cc1)=CS2	-45.4%	i	28.4%	16.4µM*	-4.0%	18.4µM*
CCCn1c(NC(=O)c2cccc(C)c2C)nc2ccccc21	-54.4%	?	-24.3%	14.6µM*	?	13µM*
O=C(CCNC(=O)C1CCN(S(=O)(=O)c2ccc(F)cc2)CC1)Nc1nccs1	5.1%	i	-6.2%	12.0%	1.2%	-0.4%
CCc1cccc(NC(=O)CSC2=Nc3ccccc3N=C(c3ccc(F)cc3)C2)c1	-30.6%	i	-4.3%	13µM*	?	20.6µM*
CCn1c2ccccc2c2nnc(NN)nc21	-20.1%	i	-15.9%	?	?	?
Cc1sc2ncnc(Nc3ccc(N4CCOCC4)cc3)c2c1-c1ccccc1	-26.2%	?	·	?	?	16.4µM*
C=CCN(c1ccccc1)S(=O)(=O)c1cccc(C(=O)N2CCN(c3ncccn3)CC2)c1	-18.5%	i	-14.7%	3.66µM*	-10.0%	6.51µM*
COc1cccc(N2CCN(c3c4c(nc5ncnn35)CCC4)CC2)c1	-8.0%	i	-7.5%	16.4µM*	-8.2%	?
Cc1ccccc1N=C1Nc2ccccc2N[C@]12C[C@H]1CCC(=O)N3CC[C@@H](C2)[C@@H]13	-19.1%	i	14.1%	-18.2%	-16.9%	-5.2%
Cc1ccccc1SCC(=O)OCC(=O)N(C)c1c(N)n(Cc2ccccc2)c(=O)[nH]c1=O	-18.9%	i	9.1%	-15.4%	2.2%	14.4%
CN(C)CCN(C(=O)c1ccco1)c1nc2cc3c(cc2s1)OCCO3	0.3%	i	-16.2%	3.66µM*	-10.0%	4.61µM*
Cc1ccc(CSCC(=O)N(C)CC(=O)Nc2ccccc2Cl)cc1	2.0%	i	-6.2%	?	3.2%	-7.5%
CCn1c(COc2ccc(Cl)cc2)nnc1SC1CCc2ccccc2C1=O (centres undefined)	1.0%	i	-24.8%	20.6µM*	12.7%	?
Cc1ccc(N2CCn3c2nc2c3c(=O)n(CCCc3ccccc3)c(=O)n2C)cc1C	1.0%	·	·	-28.8%	-20.5%	-25.1%
COC(=O)[C@@H](NS(=O)(=O)c1cc(Br)ccc1Br)C(C)C	3.4%	i	4.2%	?	-4.6%	?
CCOC(=O)N1CCc2c(sc(NCc3ccc(N(CC)CC)cc3)c2C(=O)Nc2cc(OC)ccc2OC)C1	-3.7%	i	-9.7%	?	-11.1%	?
Nc1c(C(=O)NCCN2CCOCC2)c2nc3ccccc3nc2n1CCc1ccccc1F	-57.4%	·	?	?	?	?
Cc1ccc(NC(=O)c2sc(=S)n(-c3cc(C)ccc3F)c2N)cc1	-7.2%	i	-13.8%[11.3 µM]	-11.7%	-0.1%	-29.1%
Cc1ccc2nc(NC(=O)CN(C)S(=O)(=O)c3ccc(Br)s3)sc2c1	4.1%	i	7.6%	?	?	?
COc1ccc(NS(=O)(=O)c2ccc(-n3cccn3)cc2)cc1OC	-21.8%	i	-20.4%	4.61µM*	?	5.8µM*
CCc1ccccc1Oc1ccc(S(=O)(=O)N2CCN(C)CC2)cn1	-1.6%	i	43.0%	?	11.2%	?
CC(C)CN1CCC(=O)N([C@H](COc2ccccc2)c2ccccc2)CC1	-13.9%	i	-2.0%	22.4µM*	?	?
COc1cc(NC(=O)c2ccccc2)c(OC)cc1NC(=O)CSc1[nH]c(=O)cc(C)c1C#N	1.8%	i	37.9%	2.31µM*	-0.3%	3.66µM*
Cc1c(C(=O)NNC(=O)c2ccncc2)oc2ccc(Br)cc12	-0.2%	i	2.9%	-1.7%	6.7%	-7.4%
SMILES	HepG2 tox	ATXN viability	ATXN2 expr inh	TDP1 cell noCPT	TGFb SMAD3 inh	DT40 TDP1 CPT
CC(C)Cn1c(N)c(C(=O)COC(=O)CCc2nc3ccccc3s2)c(=O)n(C)c1=O	-11.3%	i	-9.7%	14.6µM*	-5.7%	?
O=C(O)c1ccccc1C(=O)Nc1ccccn1	-43.7%	i	2.7%	-4.0%	-1.8%	-0.9%
CCn1c(CSCc2ccc(C)cc2)nnc1SCC(=O)N1CCN(c2ccccc2)CC1	-10.8%	i	-32.6%	20.6µM*	?	-51.9%
COc1ccc(-c2[nH]ncc2[C@@H]2C[C@H]3CN(Cc4ccccc4C)C(=O)[C@]34CCCN24)cc1	-35.5%	i	·	?	?	?
Cc1cccc(-c2nc3ccccc3n3c(-c4ccccc4)c4c(=O)n(C)c(=O)n(C)c4c23)c1	20.6%	i	-0.5%	2.4%	8.8%	-6.4%
COc1ccc(S(=O)(=O)N2CCCCCC2)cc1C(=O)N(C)CC(=O)Nc1ccccc1Cl	0.0%	i	-3.9%	20.6µM*	-2.8%	?
O=C(Nc1ccc(C(=O)N2CCOCC2)cc1)c1ccccc1Cl	-20.5%	i	·	2.4%	5.1%	30.4%
O=C(NCC1CCN(Cc2cccc(Cl)c2)CC1)Nc1cc(Cl)ccc1Cl	-89.7%	?	?	13µM*	?	23.1µM*
C=C(C)CN=CC1(C)CCC(C)=CO1 (centres undefined)	0.7%	i	-4.1%	18.4µM*	8.0%	16.4µM*
C=CCN(c1ccccc1)S(=O)(=O)c1cccc(C(=O)Nc2ccncc2)c1	-17.9%	i	-24.4%	20.6µM*	-23.0%	23.1µM*

High-throughput results (PubChem)
